Inconclusive results are not listed. A call without a number means that no potency is given here. The source made the active and inactive calls. The call rests on the fitted dose curve; in most records, active means well fitted cell-killing curve with a large enough effect in the repeat runs; inconclusive means weak or mixed curves, or effect the other way; inactive means flat fitted curve, though single readings scatter.

This assay is described as follows: cAMP Responsive Elements (CRE) small molecule agonists, cell-based qHTS assay: qHTS cell viability counter screen (AID 2060914). Further: nearly all actives have a fitted effect of over 50% in size. The conditions noted are these: CRE-bla HEK293T viability, CellTiter-Glo luminescence, 5 h; series mostly up to 92.4 µM. An outline of the steps:
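Luminescence read-out (CellTiter-Glo, 30 min RT) of ATP-based viability in CRE-bla HEK 293T cells, run in the same wells as the β-lactamase reporter assay after 3 h compound treatment at 37 °C.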
For orientation: Quantitative high-throughput screening tests each substance at several concentrations.
Take `CSc1ccc2c(c1)C(N1CCN(C)CC1)Cc1ccccc1S2` (stereo not given): the Potency entry is “inactive”.
Still for that read-out and setting: as for `CN(C)CC/C=C1\c2ccccc2Sc2ccc(Cl)cc21`, the entry is “inactive”; as for `O=Cc1ccc(C(=O)O)cc1`, “inactive”.
The same measure, in the same setting: the result for `CC[C@@]1(O)C(=O)OCc2c1cc1n(c2=O)Cc2c-1nc1ccccc1c2/C=N/OC(C)(C)C` reads “inactive”; that for `N#Cc1cc(NC(=O)C(=O)O)c(Cl)c(NC(=O)C(=O)O)c1`, “inactive”.
`CC1(C)[C@@H](OC(=O)CCC(=O)O)CC[C@]2(C)[C@H]3C(=O)C=C4[C@@H]5C[C@@](C)(C(=O)O)CC[C@]5(C)CC[C@@]4(C)[C@]3(C)CC[C@@H]12`: the Potency entry is “inactive”.
Still for that read-out and setting: as for `O=[N+]([O-])c1ccc(NCCO)c(OCCO)c1`, the entry is “inactive”; as for `CCNC(=S)NCC`, “inactive”.
On the same count and under the same terms, the result for `O=S1(=O)CCCC1` reads “inactive”; that for `OC1C(O)C(O)C(O)C(O)C1O` (stereo not given), “inactive”; that for `COc1cc2c(cc1OC)-c1cc(=Nc3c(C)cc(C)cc3C)n(C)c(=O)n1CC2`, “inactive”.
Still for that read-out and setting: the result for `CC(CN1c2ccccc2Sc2ccccc21)N(C)C` (stereo not given) reads “inactive”; that for `Cc1cccc(O)c1C`, “inactive”.
In the case of `CN(C)CCOC(c1ccc(Cl)cc1)c1ccccn1` (stereo not given), the Potency result is “inactive”.
The same measure, in the same setting: the result for `Nc1cccc(N)n1` reads “inactive”.
On the same count and under the same terms, as for `CCCCC(CC)COCCO` (stereo not given), the entry is “inactive”.
Regarding `NC1=NCC2c3ccccc3Cc3ccccc3N12` (stereo not given), the Potency result was “inactive”.
Same read-out and setting: the result for `Cc1cc2c(cc1S(N)(=O)=O)S(=O)(=O)CCC2` reads “inactive”; that for `CC(=O)c1ccc2c(c1)N(CCCN1CCC(CCO)CC1)c1ccccc1S2`, “inactive”; that for `Nc1ncnc2c1ncn2[C@@H]1O[C@H](CO)[C@@H](O)[C@H]1O`, “inactive”.
Still for that read-out and setting: the result for `Nc1c(S(=O)(=O)O)cc(Br)c2c1C(=O)c1ccccc1C2=O` reads “inactive”; that for `O=C(NS(=O)(=O)/C=C/c1cccs1)c1ccc(F)cc1Br`, “inactive”.
On the same count and under the same terms, as for `N#CSCSc1nc2ccccc2s1`, the entry is “inactive”.
Regarding `CC1CCC(C(C)C)C(O)C1` (stereo not given), the Potency entry is “inactive”.
Same read-out and setting: the result for `CCOC(=O)CC(C)O` (stereo not given) reads “inactive”.
The same measure, in the same setting: as for `CC(=O)[C@H]1CC[C@H]2[C@@H]3CCC4=CC(=O)CC[C@]4(C)[C@H]3CC[C@]12C`, the entry is “inactive”; as for `c1cc(C(c2ccc(OCC3CO3)cc2)C(c2ccc(OCC3CO3)cc2)c2ccc(OCC3CO3)cc2)ccc1OCC1CO1` (stereo not given), “inactive”; as for `CCN1CCN(c2cc3c(cc2F)c(=O)c(C(=O)O)cn3C2CC2)CC1`, “inactive”.
Same read-out and setting: the result for `CCC(C)(C)OC` reads “inactive”; that for `NC1CCCCC1`, “inactive”; that for `CC(C)C[C@H](NC(=O)OCC1c2ccccc2-c2ccccc21)C(=O)O`, “inactive”.
Turning to `C[Si](C)(C)O[Si](C)(C)C`, the Potency entry is “inactive”.
Same read-out and setting: as for `COc1ccc(N)c(C)c1`, the entry is “inactive”; as for `CCCCC(CC)C(=O)OCCOCCOCCOCCOC(=O)C(CC)CCCC` (stereo not given), “inactive”.
With `CC(=O)N(CC(O)CO)c1c(I)c(C(=O)NCC(O)CO)c(I)c(C(=O)NCC(O)CO)c1I` (stereo not given), the Potency entry was “inactive”.
Take `COc1cc2nc(N3CCN(C(=O)c4ccco4)CC3)nc(N)c2cc1OC`: the activity change, negative = cytotoxicity is 4.06% [at 18.9 µM] (inactive).
Turning to `CCCC(C)=O`, the Potency result is “inactive”.
On the same count and under the same terms, as for `C#C[C@]1(OC(C)=O)CC[C@H]2[C@@H]3CCC4=C/C(=N/O)CC[C@@H]4[C@H]3CC[C@@]21CC`, the entry is “inactive”.
The same measure, in the same setting: as for `CCCCC(O)/C=C(C)/C=C/C=C/C(=O)N1CCCC1=O` (stereo not given), the entry is “inactive”; as for `C=CCn1cc[n+](C)c1`, “inactive”.

These data come from PubChem BioAssay (Tox21).
